Assay outcomes (PubChem BioAssay)
In the library only some 5.7% were active in any assay of this set; here they are far more common.
DAX1 inh-1 – NR0B1 (DAX1) inhibition; P51843; HEK293 Gal4-DAX1 luciferase reporter, luminescence; inhibition, % at 6.75 µM; 340,000 tested, 0.99% active;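 active = inhibition above the mean over all tested compounds plus 3 SD, cut at about 4.2% in these data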;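 note: 0% = DAX1-transfected cells with DMSO and 100% = empty-vector control cells with DMSO; inhibition shows as a rise in luminescence from relieved DAX1 repression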
hgDAF-12 ag – hgDAF-12 agonism, primary luciferase screen; HEK293 GAL4-hgDAF12 UAS-luciferase reporter, agonist luminescence; normalized to butyrate control; 370,000 tested, 1.8% active; activation, % at 6.8 µM; AID 687014;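 active = activation above a cutoff set at the mean of all screened compounds plus 3 SD, cut at about 10% in these data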;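 note: 0% = DMSO wells and 100% = sodium butyrate wells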
hcDAF12 agonist – activators of H. contortus DAF-12 nuclear receptor; 370,000 tested, 1.4% active; activation, % at 6.8 µM; AID 652067; HEK293 hcDAF-12 lit1-tk-luc reporter, luminescence; 0% DMSO, 100% Δ7-dafachronic acid;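 active = activation above the mean of all tested compounds plus 3 SD, cut at about 5.5% in these data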;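 note: 100% = response to 3 µM Δ7-dafachronic acid high control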
DAX1 inh-2 – inhibitors of DAX1 repression of SF-1 activated StAR promoter; HEK293T StAR-luciferase reporter, SF-1/DAX-1 repression relief; inhibition, % at 6.8 µM; 370,000 tested, 1.1% active; AID 652010;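 active = inhibition above the mean over all tested compounds plus 3 SD, cut at about 3.6% in these data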;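 note: 0% = DAX-1 cells with DMSO and 100% = cells lacking DAX-1 with DMSO; higher inhibition means more luminescence from relief of DAX-1 repression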
AHR activator – human AHR activation. AHR-responsive luciferase reporter cells, luminescence. 320,000 tested, 2.5% active. activation, % at 5 µM. AID 2796. P35869; in the data active = activation above about 47%;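 note: 0% = vehicle wells and 100% = reference agonist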
Target sequence (P35869 whole entry, looked up): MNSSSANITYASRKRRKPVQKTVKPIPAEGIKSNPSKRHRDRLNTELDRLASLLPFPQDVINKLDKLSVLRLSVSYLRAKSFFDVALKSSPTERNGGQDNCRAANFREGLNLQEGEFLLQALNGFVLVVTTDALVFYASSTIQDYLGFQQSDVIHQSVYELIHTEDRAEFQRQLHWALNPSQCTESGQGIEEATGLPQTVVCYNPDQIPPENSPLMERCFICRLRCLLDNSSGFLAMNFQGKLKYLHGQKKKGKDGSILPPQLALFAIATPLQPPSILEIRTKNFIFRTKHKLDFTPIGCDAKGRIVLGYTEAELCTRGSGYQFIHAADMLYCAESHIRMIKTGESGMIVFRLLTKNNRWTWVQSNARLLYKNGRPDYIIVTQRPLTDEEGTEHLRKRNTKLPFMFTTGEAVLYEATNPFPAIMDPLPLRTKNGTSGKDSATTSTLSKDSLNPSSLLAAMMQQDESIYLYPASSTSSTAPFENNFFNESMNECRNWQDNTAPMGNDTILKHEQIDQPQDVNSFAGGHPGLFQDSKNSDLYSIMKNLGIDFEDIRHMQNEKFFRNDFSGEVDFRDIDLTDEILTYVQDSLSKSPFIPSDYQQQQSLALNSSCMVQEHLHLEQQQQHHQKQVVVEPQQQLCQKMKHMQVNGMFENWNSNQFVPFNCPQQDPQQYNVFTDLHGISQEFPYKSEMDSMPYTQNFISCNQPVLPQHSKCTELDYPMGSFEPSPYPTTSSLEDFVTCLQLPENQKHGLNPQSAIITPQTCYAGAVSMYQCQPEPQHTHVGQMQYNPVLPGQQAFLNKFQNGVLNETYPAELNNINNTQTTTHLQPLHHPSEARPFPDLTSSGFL
ssDAF-12 act – S. stercoralis DAF-12 activation, primary screen; activation, % at 6.8 µM; HEK293 ssDAF-12/GRIP1 lit1-tk-luc reporter, luminescence; % of 3 µM dafachronic acid response; 370,000 tested, 1% active;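 active = activation above the mean over all tested compounds plus 3 SD, cut at about 0.9% in these data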;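 note: 0% = DMSO-only wells and 100% = 3 µM delta7-dafachronic acid wells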
The depositor's hits bear a star; . = no result given.

SMILES	DAX1 inh-1	hgDAF-12 ag	hcDAF12 agonist	DAX1 inh-2	AHR activator	ssDAF-12 act
COc1cc(CCN=Cc2cccc(OC)c2O)c([N+](=O)[O-])cc1OC	.	3	2	1	.	-1
COc1cc(/C=C(/C#N)c2nc3ccccc3[nH]2)ccc1OC(=O)c1ccco1	1	-1	1	0	60*	-1
CCCn1c(=N)c(C(=O)NC2CCCC2)cc2c(=O)n3cccc(C)c3nc21	0	1	-2	0	57*	-1
CC(Oc1ccccc1F)C(=O)NNC(=O)Cc1ccc(S(=O)(=O)N2CCOCC2)s1 (configuration not stated)	0	-1	1	-1	.	-1
NC(=O)CCCn1c(C(=O)c2ccc(Cl)cc2)c2ccc(C(F)(F)F)cc2[n+]1[O-]	0	-1	5	0	61*	1.2*
Nc1[nH]c(C(=O)c2ccccc2)c(-c2cccc3ccccc23)c1C(=O)NC1CCCCC1	.	0	0	0	.	-1
Cc1cc(S(=O)(=O)N2CCCC(C)C2)ccc1-n1cnnn1 (configuration not stated)	0	-1	2	0	-1	-1
CN(C(=O)c1cc(-c2ccccc2)on1)C1CCCCC1	3	11*	2	3	3	0
Cc1cc(C)n(CCC(=O)N2c3ccccc3CC2C)n1 (configuration not stated)	0	2	-1	0	3	0
Cc1cc(C)n(-c2ccc(C(=O)OCC(=O)NCc3ccc(F)cc3)cc2)n1	0	0	0	0	-2	-1
C=CCNC(=O)C1(S(=O)(=O)c2ccccc2)CC=CC1	5.2*	1	0	1	0	-1
COc1ccc2sc3ccccc3c(=O)c2c1	1	4	1	1	9	0
c1ccc(SCc2nc(-c3ccncc3)no2)cc1	2	6	5.6*	0	11	0
O=C(CC[C@H]1O[C@@H](n2ccc(=O)[nH]c2=O)[C@H](O)[C@@H]1O)NCc1ccccc1	.	0	3	-1	.	-1
CCCN1CCN(CC(=O)Nc2nc3ccccc3s2)CC1	2	2	6	0	.	1.2*
O=C(N/C(=C\c1ccco1)C(=O)N1CCOCC1)c1ccccc1Cl	-1	-1	0	0	-3	-1
Cc1cc(C(=O)N2CCc3c([nH]c4ccccc34)C2c2cccc(Cl)c2)nn1C (configuration not stated)	1	4	2	0	41	-1
COc1cc(S(=O)(=O)Nc2cccnc2)ccc1Cl	2	0	1	0	0	-1
O=c1c(-c2ccc(O)cc2)coc2cc(OC3OC(CO)C(O)C(O)C3O)cc(O)c12 (configuration not stated)	0	8	4	0	5	0
O=C(/C=C/NNC(=O)c1ccccc1)c1ccc([N+](=O)[O-])cc1	4.4*	2	-1	0	5	-2
N#Cc1ccc(NC(=O)c2nc(-c3ccccc3)n(-c3ccccc3)n2)cc1	0	-1	-1	0	-2	-1
CNc1nc(Nc2ccc(Br)cc2)nc(N)c1[N+](=O)[O-]	1	3	6	1	70*	1.2*
CNC(=O)/C(C#N)=C/c1c(N2CCN(c3ccc(OC)cc3)CC2)nc2c(C)cccn2c1=O	-1	-1	-1	-1	55*	-2
CC(C)N(CCNC(=O)COc1ccc2oc3c(c2c1)CCCC3)C(C)C	0	5	2	0	0	0
Cc1cccc(NC(=O)C(CCC(N)=O)NC(=O)OCc2ccccc2)c1 (configuration not stated)	1	-1	0	0	3	-1
SMILES	DAX1 inh-1	hgDAF-12 ag	hcDAF12 agonist	DAX1 inh-2	AHR activator	ssDAF-12 act
C/C(=N\NC(=O)c1cccc(O)c1)c1cccc(NC(=O)c2ccc(F)cc2)c1	2	6	0	4.3*	6	1
COc1ccccc1C(=O)Nc1cccc2nc(C)ccc12	0	-2	-2	0	53*	-2
CCc1ccc(NC(=O)NCC2CCN(Cc3cccc(Cl)c3)CC2)cc1	-1	3	1	0	1	-2
COc1ccc(Nc2ncnc3c2oc2ccccc23)cc1	2	12*	5	2	8	0
COc1ccc2nc(NC(=O)c3ccc([N+](=O)[O-])o3)sc2c1	0	6	4	-1	52*	-1
Cc1nc2ccc(OC(=O)c3ccccc3)cc2s1	1	3	-1	0	1	-1
CCOc1ccc(S(=O)(=O)/N=C(/Nc2ccc(C(C)=O)cc2)c2ccccc2)cc1	-2	3	-1	-1	65*	-1
COc1ccc(NC(=O)Cn2nc(C(=O)O)c3ccccc3c2=O)cc1OC	1	-4	-1	0	0	-1
Cc1nc2ccccc2nc(C)c1=NOCc1ccc(C#N)cc1	2	11*	4	2	11	0
CCCCOCC1CN(Cc2ccccc2OC)S(=O)(=O)c2cc(Cl)ccc2O1 (configuration not stated)	.	0	-1	-1	.	0
Cc1cccn2c(=O)c3cc(C(=O)NCCc4ccccc4)sc3nc12	1	0	5	0	3	1.0*
OCCNc1nc(Nc2ccccc2C(F)(F)F)nc(N2CCCC2)n1	2	-1	-1	-1	11	-1
CCc1ccc(-c2n[nH]nc2C2=CC(=O)C[C@H](c3ccc(F)cc3)C2)cc1	0	3	-2	-1	.	-2
O=C(Nc1ccc(Cl)cc1)[C@@H]1[C@@H]2C(=O)N(c3cccc(F)c3)C(=O)[C@@H]2[C@H]2C=CC=NN21	-1	2	1	0	25	-1
COc1ccccc1NC(=O)CC1SC(=N)N(c2ccccc2)C1=O (configuration not stated)	1	0	2	0	-1	-2
CCCSc1ccc(C(=O)Nc2ccc(Cl)cc2)cn1	0	5	4	0	60*	0
O=C(O)c1ccccc1C(=O)c1ccc(N2CCOCC2)c([N+](=O)[O-])c1	1	1	2	0	3	1.1*
O=C(Nc1cccc(Cl)c1)NC1CC2CCC(C1)N2Cc1cccs1 (configuration not stated)	4.6*	0	0	1	5	-1
COc1cc(OC)c2c(=O)c(OC)c(-c3ccc(OC)c(OC)c3)oc2c1	-1	.	.	.	14	.
CSc1n[nH]c(=O)n1C1CCCCC1	6.0*	0	1	0	-2	-1
C=CCn1c(SCC(C)=O)nnc1-c1ccc2ncccc2c1	4.9*	-2	-1	0	0	-1
O=C(O)Cc1sc(Nc2ccc(F)cc2)nc1-c1cccs1	3	15*	3	2	17	0
O=c1cc(-c2ccc(F)cc2F)[nH]c2ccccc12	.	.	.	.	2	.
C[C@@H]1CN([C@H](C)CO)C(=O)CCCn2cc(nn2)CO[C@H]1CN(C)C(=O)Nc1ccnc(N2CCOCC2)c1	4	2	0	0	.	0
